# Measured values published in PubChem BioAssay AID1347076 (National Center for Advancing Translational Sciences (NCATS), 2019).
# The whole screen tested about 400,000 compounds, of which about 13,000 (3.2%) were called active. Where a call stands in place of a potency, no number is given. Not shown: some 18% with an inconclusive outcome. The call rests on the fitted dose curve; in most records, active means well fitted cell-killing curve with a large enough effect; inconclusive means small, poorly fitted or top-dose-only effect, or effect the other way; inactive means flat fitted curve, though single readings scatter. Many of the other results were omitted from the sample, so actives are more common in it than they were.
# Experiment: qHTS assay for MDR1-selective chemotherapeutics: Primary screen using the drug-selected MDR subline cells KB-V1; further: nearly all actives have a fitted effect of over 60% in size
# Details: KB-V1 MDR cells viability, CellTiter-Glo, 72 h; series mostly up to 46.1 µM
# How it was run: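 qHTS viability screen in drug-selected KB-V1 MDR cells: 72 h compound treatment at 37 degrees C, ATP luminescence end point.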
# Potency means the concentration at half of the fitted maximal effect.
row,Structure (SMILES),Potency
1,CC1CCCN(CC(O)COCc2ccccc2)C1 (stereo unspecified),inactive
2,COc1ccc(-c2cnc3c(c2)C(=O)N([C@H](C)CO)C[C@@H](C)[C@H](CN(C)Cc2ccccc2)O3)cc1,inactive
3,CCC(=O)Nc1sc(C(=O)Nc2ccccc2)c(C)c1C(=O)OC,inactive
4,COc1ccc2nc(N3CCCC(O)C3)c(C#N)cc2c1 (stereo unspecified),inactive
5,CCOC(=O)COc1ccc([N+](=O)[O-])cc1,inactive
6,COc1ccc(C(=O)Nc2ccccc2C(=O)N2CCN(c3ccccc3)CC2)cc1,inactive
7,COc1ccc(NC(=O)CSc2nc3ncccc3[nH]2)c(OC)c1,inactive
8,CCOC(=O)[C@]12CCC=C1N(Cc1ccco1)C(=O)[C@H](CC(=O)N1CCSCC1)C2,inactive
9,Cc1cccc(N(Cc2ccccc2)C(=O)c2cc(S(=O)(=O)N3CCOCC3)ccc2F)c1,inactive
10,CCCCc1nc2ccccc2c(NC(=O)CN2CCN(C)CC2)c1CCC,8.2 µM (active)
11,CC(Sc1nnc2c(n1)C1CCC2(C)C1(C)C)C(=O)Nc1ccccc1 (stereo unspecified),20.6 µM (active)
12,COc1ccc(CNC(=O)CCn2cccc2)cc1,inactive
13,CCOc1ccccc1NC(=O)C1CCCN(C(=O)Nc2ccccc2)C1 (stereo unspecified),inactive
14,Cc1c(C(=O)Nc2ccccn2)oc2ccc(Br)cc12,11.6 µM (active)
15,O=C(Nc1ccc(-c2nnc(-c3ccccc3)o2)cc1)C1CCCO1 (stereo unspecified),8.2 µM (active)
16,COC(=O)c1ccc(C(=O)OC)c(NC(=S)N2CCCCC2)c1,inactive

row,Structure (SMILES),Potency
1,COc1cc(-c2noc(C3CCCN(S(=O)(=O)c4cccc(Cl)c4)C3)n2)cc(OC)c1OC (stereo unspecified),inactive
2,CN1CCN(CCCCOc2ccccc2-c2ccccc2)CC1,inactive
3,CCCS(=O)(=O)NC(=O)C1(C)CCCN(C(=O)c2ccnc(Cl)c2)C1 (stereo unspecified),inactive
4,Cc1cc(C(=O)OCC(=O)NCc2ccco2)c(C)n1-c1ccccc1,2.59 µM (active)
5,Cc1noc(C)c1C(=O)Nc1ccccn1,inactive
6,CN(C)c1ccc(/C=N/NC(=O)c2ccc(Cn3cc(Br)cn3)o2)cc1,inactive
7,O=C(NCc1ccccc1Cl)C1=Cc2cc(Br)ccc2OC1,inactive
8,O=c1[nH]c(N2CCN(Cc3ccc4c(c3)OCO4)CC2)nc2c1CCCC2,inactive
9,CC(NCC(=O)Nc1ccccc1C(=O)NC1CC1)c1ccccc1Cl (stereo unspecified),18.4 µM (active)
10,COc1ccc2c(c1)CCNC2Cc1ccc(OC)c(O)c1 (stereo unspecified),inactive
11,COc1ccccc1CNC(=O)c1cc(-c2cc(F)ccc2OC)n[nH]1,inactive
12,Cc1ccccc1CSCCNC(=O)c1ccc(N(C)S(=O)(=O)c2ccccc2)cc1,13 µM (active)
13,Cn1nnc2c(N3CCN(c4ccccc4)CC3)ncnc21,inactive
14,O=C(NC1CCN(C(=S)Nc2ccc(Cl)cc2)CC1)C1CCCCC1,inactive
15,CCN(CC)CCn1c(N)c(S(=O)(=O)c2ccccc2)c2nc3ccccc3nc21,inactive
